In PubChem BioAssay AID1159580 (chemical genetic matrix, 2015):
In all, about 5,500 compounds went through this assay and about 2,000 (36%) were called active. Not shown: some 18% with an inconclusive outcome. Rule as the data show it: active = normalized growth mostly below about 0.91 (no sharp cut-off); inconclusive = no clear call, values can overlap the other calls; inactive = mostly above about 0.92. Some of the results follow.

Assay: chemical genetic growth profiling, strain panel (AID 1159580);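 also: tested at 20 µM; growth read once vehicle control cultures reached saturation at 30 °C; 1 = growth at the plate median or of vehicle wells; lower values mean less growth of the strain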
Details: growth OD

Measured: normalized growth

ClC(Cl)=C(c1ccc(Cl)cc1)c1ccc(Cl)cc1
active: S. cerevisiae deletion strains, locus YKL068W, hits give low values 0.94 | S. cerevisiae deletion strains, locus YLR039C, strain RIC1, hits give low values 0.637 | S. cerevisiae deletion strains, locus YNL307C, strain MCK1, hits give low values 0.841
inactive: S. cerevisiae deletion strains, locus YJR075W, strain HOC1, hits give low values 0.947 | S. cerevisiae deletion strains, locus YKL009W, strain mrt4, hits give low values 0.995 | S. cerevisiae deletion strains, locus YKL085W, strain MDH1 (second series), hits give low values 0.931 | S. cerevisiae deletion strains, locus YKL085W, strain MDH1, hits give low values 0.931 | S. cerevisiae deletion strains, locus YKL160W, strain elf1, hits give low values 0.998 | S. cerevisiae deletion strains, locus YKL190W, strain CNB1, hits give low values 0.966 | S. cerevisiae deletion strains, locus YKR001C, strain vps1, hits give low values 0.949 | S. cerevisiae deletion strains, locus YKR026C, strain gcn3, hits give low values 1 | S. cerevisiae deletion strains, locus YKR091W, strain srl3, hits give low values 0.985 | S. cerevisiae deletion strains, locus YLL001W, strain dnm1, hits give low values 0.996 | S. cerevisiae deletion strains, locus YLL026W, hits give low values 0.993 | S. cerevisiae deletion strains, locus YLL041C, strain sdh2, hits give low values 0.991 | S. cerevisiae deletion strains, locus YLR027C, strain aat2, hits give low values 1.01 | S. cerevisiae deletion strains, locus YLR058C, strain SHM2, hits give low values 0.962 | S. cerevisiae deletion strains, locus YLR102C, strain apc9, hits give low values 0.954 | S. cerevisiae deletion strains, locus YLR113W, strain HOG1, hits give low values 0.979 | S. cerevisiae deletion strains, locus YLR221C, strain rsa3, hits give low values 0.994 | S. cerevisiae deletion strains, locus YLR258W, strain gsy2, hits give low values 0.985 | S. cerevisiae deletion strains, locus YLR262C, strain YPT6 (second series), hits give low values 1.04 | S. cerevisiae deletion strains, locus YLR262C, strain YPT6, hits give low values 0.652 | S. cerevisiae deletion strains, locus YLR268W, strain sec22, hits give low values 0.969 | S. cerevisiae deletion strains, locus YLR320W, strain mms22, hits give low values 0.967 | S. cerevisiae deletion strains, locus YLR330W, strain CHS5, hits give low values 0.962 | S. cerevisiae deletion strains, locus YLR342W, strain FKS1 (second series), hits give low values 0.879 | S. cerevisiae deletion strains, locus YLR342W, strain FKS1, hits give low values 0.983 | S. cerevisiae deletion strains, locus YLR357W, strain rsc2, hits give low values 1 | S. cerevisiae deletion strains, locus YLR370C, strain arc18, hits give low values 0.996 | S. cerevisiae deletion strains, locus YLR371W, strain rom2, hits give low values 0.953 | S. cerevisiae deletion strains, locus YLR384C, strain iki3, hits give low values 0.987 | S. cerevisiae deletion strains, locus YLR418C, strain cdc73, hits give low values 0.905 | S. cerevisiae deletion strains, locus YML016C, strain PPZ1, hits give low values 0.946 | S. cerevisiae deletion strains, locus YML032C, strain rad52, hits give low values 0.949 | S. cerevisiae deletion strains, locus YML120C, strain ndi1, hits give low values 0.988 | S. cerevisiae deletion strains, locus YML124C, strain tub3, hits give low values 0.942 | S. cerevisiae deletion strains, locus YMR058W, strain fet3, hits give low values 0.996 | S. cerevisiae deletion strains, locus YMR078C, strain ctf18, hits give low values 0.925 | S. cerevisiae deletion strains, locus YMR125W, strain sto1, hits give low values 0.988 | S. cerevisiae deletion strains, locus YMR129W, hits give low values 0.997 | S. cerevisiae deletion strains, locus YMR205C, strain PFK2, hits give low values 0.959 | S. cerevisiae deletion strains, locus YMR223W, strain ubp8, hits give low values 0.964 | S. cerevisiae deletion strains, locus YMR231W, strain pep5, hits give low values 0.999 | S. cerevisiae deletion strains, locus YMR263W, strain SAP30, hits give low values 0.96 | S. cerevisiae deletion strains, locus YMR307W, strain GAS1, hits give low values 0.978 | S. cerevisiae deletion strains, locus YNL067W, strain RPL9B, hits give low values 0.974 | S. cerevisiae deletion strains, locus YNL071W, strain lat1, hits give low values 1 | S. cerevisiae deletion strains, locus YNL128W, strain TEP1, hits give low values 0.973 | S. cerevisiae deletion strains, locus YNL153C, strain GIM3, hits give low values 0.98 | S. cerevisiae deletion strains, locus YNL183C, strain NPR1, hits give low values 0.986 | S. cerevisiae deletion strains, locus YNL209W, strain ssb2, hits give low values 0.994 | S. cerevisiae deletion strains, locus YNL233W, strain BNI4, hits give low values 0.981 | S. cerevisiae deletion strains, locus YNL248C, strain rpa49, hits give low values 0.993 | S. cerevisiae deletion strains, locus YNL250W, strain rad50, hits give low values 0.917 | S. cerevisiae deletion strains, locus YNL271C, strain bni1, hits give low values 0.957 | S. cerevisiae deletion strains, locus YNL298W, strain CLA4, hits give low values 0.953 | S. cerevisiae deletion strains, locus YNL322C, strain KRE1 (second series), hits give low values 0.989 | S. cerevisiae deletion strains, locus YNL322C, strain KRE1, hits give low values 0.963 | S. cerevisiae deletion strains, locus YNR049C, strain mso1, hits give low values 0.994 | S. cerevisiae deletion strains, locus YNR052C, strain pop2, hits give low values 0.954 | S. cerevisiae deletion strains, locus YOL006C, strain TOP1, hits give low values 1.01 | S. cerevisiae deletion strains, locus YOL012C, strain htz1 0.487 | S. cerevisiae deletion strains, locus YOL147C, strain pex11, hits give low values 0.946 | S. cerevisiae deletion strains, locus YOR001W, strain rrp6, hits give low values 0.989 | S. cerevisiae deletion strains, locus YOR061W, strain CKA2, hits give low values 0.957 | S. cerevisiae deletion strains, locus YOR069W, strain VPS5, hits give low values 0.955 | S. cerevisiae deletion strains, locus YOR070C, strain gyp1, hits give low values 1 | S. cerevisiae deletion strains, locus YOR080W, strain dia2, hits give low values 0.988 | S. cerevisiae deletion strains, locus YOR083W, strain WHI5, hits give low values 0.994 | S. cerevisiae deletion strains, locus YOR106W, strain vam3, hits give low values 1 | S. cerevisiae deletion strains, locus YOR136W, strain idh2, hits give low values 0.96 | S. cerevisiae deletion strains, locus YOR144C, strain elg1, hits give low values 0.952 | S. cerevisiae deletion strains, locus YOR184W, strain ser1, hits give low values 0.954 | S. cerevisiae deletion strains, locus YOR231W, strain MKK1, hits give low values 1.04 | S. cerevisiae deletion strains, locus YOR265W, strain rbl2, hits give low values 0.992 | S. cerevisiae deletion strains, locus YOR270C, strain vph1, hits give low values 0.978 | S. cerevisiae deletion strains, locus YOR290C, strain snf2, hits give low values 0.99 | S. cerevisiae deletion strains, locus YOR316C, strain cot1, hits give low values 0.945 | S. cerevisiae deletion strains, locus YPL051W, strain arl3, hits give low values 0.989 | S. cerevisiae deletion strains, locus YPL055C, strain LGE1, hits give low values 0.983 | S. cerevisiae deletion strains, locus YPL078C, strain atp4, hits give low values 0.991 | S. cerevisiae deletion strains, locus YPL106C, strain sse1, hits give low values 0.991 | S. cerevisiae deletion strains, locus YPL240C, strain hsp82, hits give low values 0.989 | S. cerevisiae deletion strains, locus YPL241C, strain CIN2, hits give low values 0.973 | S. cerevisiae deletion strains, locus YPL256C, strain CLN2, hits give low values 1.05 | S. cerevisiae deletion strains, locus YPR119W, strain clb2, hits give low values 0.932 | S. cerevisiae deletion strains, locus YPR141C, strain kar3, hits give low values 0.93 | S. cerevisiae deletion strains, locus YPR163C, strain tif3, hits give low values 0.952 | S. cerevisiae deletion strains, locus YPR167C, strain met16, hits give low values 0.942 | S. cerevisiae deletion strains, strain wtn01, hits give low values 0.936 | S. cerevisiae strains, strain wild type, hits give low values 0.958
